Experimental data: PubChem BioAssay (NCI)
Values joined by “and” are separate entries in the source; they are usually repeats but may differ in a detail not shown here. Equal values may be shown once. Compounds without any hit were thinned out: in the full panel of roughly 79,000, 15% have a hit. Cut-off read from the data, not from the text of the source: active = growth inhibition above about 70%; inactive = the rest.

Tests used:
[1] = NCI Yeast Anticancer Drug Screen. Data for the rad50 strain (AID 155);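 note: 0% = growth of vehicle-only cultures of the same strain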; details: S. cerevisiae rad50 strain growth inhibition, hits give high values; at 50.0 µM unless noted
Summary of the method: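 Compounds were tested on a yeast strain with an engineered DNA damage repair alteration; the reported value is growth inhibition normalised to vehicle treatment.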

[2] = NCI Yeast Anticancer Drug Screen. Data for the mec2-1 strain (AID 157); details: S. cerevisiae mec2-1 strain, hits give high values; at 50.0 µM unless noted
Summary of the method: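 mec2-1 yeast strain, carrying an alteration in DNA damage repair or cell cycle control, was exposed to compounds; growth inhibition was measured relative to vehicle-treated controls.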

[3] = NCI Yeast Anticancer Drug Screen. Data for the sgs1 mgt1 strain (AID 161);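 note: 0% = growth of cultures given vehicle only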; details: S. cerevisiae sgs1 mgt1 strain, hits give high values; at 50.0 µM unless noted
Summary of the method: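 Percent growth inhibition was derived by comparing compound-exposed mutant yeast with vehicle-exposed cultures. The strain carries alterations in DNA damage repair.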

[4] = NCI Yeast Anticancer Drug Screen. Data for the cln2 rad14 strain (AID 165);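 note: 0% = growth equal to vehicle treated cultures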; details: S. cerevisiae cln2 rad14 strain, hits give high values; at 50.0 µM unless noted
Summary of the method: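 Yeast carrying cln2 and rad14 alterations (cell cycle control and DNA damage repair) were exposed to compounds. Growth inhibition was measured against vehicle-treated controls.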

[5] = NCI Yeast Anticancer Drug Screen. Data for the bub3 strain (AID 167); details: S. cerevisiae bub3 mutant strain, hits give high values; at 50.0 µM unless noted
Summary of the method: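 Growth of a checkpoint-deficient yeast mutant is measured after compound exposure. Values represent inhibition relative to vehicle.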

[6] = NCI Yeast Anticancer Drug Screen. Data for the mlh1 rad18 strain (AID 175); details: S. cerevisiae mlh1 rad18 strain growth inhibition, hits give high values; at 50.0 µM unless noted
Summary of the method: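 Growth inhibition of the yeast strain was measured after compound exposure and expressed relative to vehicle-treated controls. The strain carries defined defects in DNA damage repair.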

Measured: growth inhibition

CC(=O)c1ccc(NC(=O)C(=O)C(C(=O)c2ccc(Cl)c(Cl)c2)C2OC(=O)c3ccccc32)cc1 (centres undefined)
inactive: [1] 44.6% | [2] 38.8% | [3] 13.7% | [4] 54.1% | [5] 60.3% | [6] 49.3%

CCOC(=C\C(=O)NC)/C=C/c1ccc([N+](=O)[O-])cc1
inactive: [1] -5.75% | [2] 0.65% | [3] -6.1% | [4] -18.4% | [5] 5.85% | [6] -3.45%

CCCCOC(=O)C(O)Cc1ccoc1 (centres undefined)
inactive: [1] 5.25% | [2] -33.9% | [3] -17.9% | [4] 12.9% | [5] -14.4% | [6] -14.4%

CC(=O)C[n+]1cccc(Br)c1
inactive: [1] -6.7% | [2] 8.7% | [3] 10.2% | [4] -8.15% | [5] 9.5% | [6] -5.9%

O=C1CCCCC(=O)Nc2ccccc2N1
inactive: [1] -22.2% | [2] -15.8% | [3] -6.85% | [4] 0.9% | [5] -4.9% | [6] -20.8%

O=C(O)CCc1cnc[nH]1
inactive: [1] -0.7% | [2] -1.8% | [3] 1.2% | [4] 22.5% | [5] 14.6% | [6] 2.3%

Cn1c2cccc3nnc4cccc(c4c32)n1C
inactive: [1] -37.1% | [2] -9.3% | [3] -4.9% | [4] 4.2% | [5] -6.65% | [6] -11.8%

Cc1cc(Cl)ccc1NC(=O)C(=O)Cc1ccc([N+](=O)[O-])c([N+](=O)[O-])c1CC(=O)C(=O)Nc1ccc(Cl)cc1C
inactive: [1] -10.6% | [2] -30.4% | [3] -13.6% | [4] -7.8% | [5] 18.6% | [6] 7%

N#CC1C(=O)C(=O)N(c2ccccc2)C1=O (centres undefined)
inactive: [1] -6.1% | [2] -6.85% | [3] -24.7% | [4] 3.15% | [5] -1.85% | [6] -6.25%

CSc1ncn(C)c1C(N)=O
inactive: [1] 0.1% | [2] 4.25% | [3] 1.5% | [4] -5.2% | [5] -3.25% | [6] 11.2%

O=C(c1ccc([N+](=O)[O-])cc1)N(Cc1ccccc1)Cc1ccccc1 (tested in a mixture with another compound)
inactive: [1] -7% | [2] 15.7% | [3] -12.7% | [4] -10.9% | [5] 26.8% | [6] 9.5%

CC(C)(Br)C(Br)CCC(C)(Br)C(Br)CO (centres undefined)
inactive: [1] 10.9% | [2] -0.7% | [3] -3.8% | [4] -12.1% | [5] 0.55% | [6] -1.3%

O=c1c(-c2ccccc2)c[nH]c2ccccc12
inactive: [1] 26.7% | [2] 16.6% | [3] 20.9% | [4] 8.45% | [5] -10.9% | [6] 44.5%

CC12C(=C(C#N)C(=N)N1c1ccc(Cl)c(Cl)c1)C=C(O)CC2SCCS(=O)(=O)O (centres undefined)
inactive: [1] 13.2% | [2] 1.4% | [3] -1% | [4] 27.4% | [5] -11.4% | [6] 10.8%

O=C1c2c(ccc3c2CCCC3)CC1Cc1ccc2c(c1)CCCC2 (centres undefined)
inactive: [1] -22% | [2] -15.2% | [3] -18.8% | [4] -25.1% | [5] -17.4% | [6] -37.7%

COc1ccc2c(c1)OC[C@@H]1c3cc(NS(=O)(=O)c4ccccc4)cc(OCc4ccccc4)c3O[C@H]21
inactive: [1] -16.4% | [2] -8.75% | [3] -13.5% | [4] -17.3% | [5] 1.4% | [6] -6.55%

O=[N+]([O-])c1cccc(Br)c1
inactive: [1] 25.9% | [2] 22.8% | [3] -10.7% | [4] -52.6% | [5] 3.45% | [6] 5.75%

Cc1nc(Nc2nc3ccccc3[nH]2)[nH]c(=O)c1CCO
inactive: [1] 9.6% | [2] 5.4% | [3] -7.3% | [4] 21.9% | [5] 15.8% | [6] -6.45%

COc1ccc(-c2oc(=O)cc(-c3ccccc3)c2-c2ccccc2)cc1
inactive: [1] 22.6% | [2] -11.6% | [3] 16.2% | [4] 4.2% | [5] -3.55% | [6] 14.7%

O=C(OC1OCC(OCc2ccccc2)C(OCc2ccccc2)C1OCc1ccccc1)c1ccccc1 (centres undefined)
inactive: [1] 22.6% | [2] -21.5% | [3] -3.9% | [4] -24.3% | [5] -4.2% | [6] -9.15%

N#CC(C(=O)NN)C1CCCCC1 (centres undefined)
inactive: [1] -0.85% | [2] -22% | [3] -2.95% | [4] -0.1% | [5] -33.8% | [6] -11.7%

COC(=O)CCn1cnc2c(SC)ncnc21
inactive: [1] -27.2% | [2] 16.2% | [3] -44% | [4] 21.5% | [5] 19.2% | [6] -12.7%

NC(=O)N/N=C(\C(=O)C(=O)Nc1ccc(Cl)c(C(F)(F)F)c1)c1nc2ccc(C(=O)c3ccccc3)cc2[nH]c1=O
inactive: [1] 25.4% | [2] -1.3% | [3] 38.8% | [4] -37% | [5] -3.35% | [6] 25.1%

Cc1ccc(NC(=S)N2CCCC(C)C2)cc1C (centres undefined)
inactive: [1] -1.15% | [2] -9.85% | [3] 6.15% | [4] -7.3% | [5] 6.15% | [6] -23.6%

Nc1ccc(S(=O)(=O)CCCl)cc1
inactive: [1] 8.7% | [2] 0.95% | [3] 18.5% | [4] 22.2% | [5] 13.7% | [6] 11.6%

Cc1c([N+](=O)[O-])cc(C(C)(C)C)c(OC(=O)c2ccccc2)c1[N+](=O)[O-]
inactive: [1] 41.5% | [2] 24.7% | [3] 41% | [4] 16.3% | [5] 25.4% | [6] 20.4%

O=[N+]([O-])c1cccc(/C=N/Nc2ccc(S(=O)(=O)O)cc2)c1
inactive: [1] 18.6% | [2] 19.3% | [3] -1.9% | [4] 2.5% | [5] 12.7% | [6] 39.2%

O=C1C2=C(C(=O)C3=C1C1CCC3C1)C1CCC2C1
inactive: [1] 4.1% | [2] -34.1% | [3] -11.7% | [4] -15.2% | [5] -5.25% | [6] 0.7%

O=C(C#Cc1ccccc1)Nc1ccccc1CC(c1c[nH]c2ccccc12)c1c[nH]c2ccccc12
inactive: [1] 0.75% | [2] -2.25% | [3] 1.55% | [4] 5.4% | [5] 8.85% | [6] -7.65%

CC1CCC2(C(=O)O)CCC3(C)C(=CCC4C5(C)CCC(O)C(C)(C)C5CCC43C)C2C1C (centres undefined)
inactive: [1] 12.8% and 11.4% | [2] 11.3% and 0.15% | [3] 12.3% and -9.2% | [4] 0.45% and 16.4% | [5] 5.8% and -7.4% | [6] 14.4% and 0.85%

O=C(NCc1ccc(Cl)cc1)NC1CCCCC1
inactive: [1] 5.75% | [2] 36.9% | [3] 35.5% | [4] 2.7% | [5] 20.9% | [6] 46%

C/C(=C(/C)c1ccc(O)cc1)c1ccc(O)cc1
inactive: [1] -9.8% | [2] -23.8% | [3] 16.3% | [4] 9.05% | [5] 45.9% | [6] 2.7%

O=[N+]([O-])c1ncccc1O
inactive: [1] 12.2% | [2] -2.75% | [3] -4.5% | [4] 9.35% | [5] 12% | [6] 15.9%

CC1=CCC(C(C)C)C2CC(C)(O)CCC12 (centres undefined)
inactive: [1] -3.1% | [2] -1.8% | [3] 7.15% | [4] -24.9% | [5] -4.35% | [6] 0.95%

CC1(C)COC2(CCCCC2)OC1
inactive: [1] 12.8% | [2] 4.4% | [3] -10.6% | [4] -30.1% | [5] -1.7% | [6] 8.95%

C(=Nc1cccnc1)c1ccc(C=Nc2cccnc2)cc1
inactive: [1] 21.9% | [2] 37.5% | [3] 30.3% | [4] 25.1% | [5] 33.8% | [6] 33%

COC1CCC2(C)C(CCC3C4CCC(OC(C)=O)C4(C)CCC32)O1 (centres undefined)
inactive: [1] 1.65% | [2] -9.55% | [3] -9.45% | [4] -6.7% | [5] -1.95% | [6] -14.8%

CC(C)(C)OC(=O)NCC(=O)OC/C=C/c1ccccc1
inactive: [1] -2.7% | [2] 1.3% | [3] 6.65% | [4] -8.15% | [5] -3.6% | [6] 6.1%

CC1(CCC(=O)O)C(=O)C(=O)CC2C1CCC1(C)C(O)CCC21 (centres undefined)
inactive: [1] -9.5% | [2] -0.6% | [3] -7.25% | [4] 0.15% | [5] -4.1% | [6] -17.4%
